“And” between values parts separate entries of the source, which are not always exact repeats. Equal entries are not always repeated. Some structures have more than one record in an assay (separate samples or runs), and their calls can disagree. The source made the active and inactive calls. The call rests on the fitted dose curve; in most records, active means well fitted curve in the direction sought with a large enough effect in the signal ratio in the repeat runs (not every such curve was filed as active); inconclusive means weak or mixed curves, or effect the other way; inactive means no such curve, though single readings can be large or run the other way; the % refers to the signal ratio.
What follows are compounds tested against Estrogen receptor (Homo sapiens) (UniProt P03372) (assay: qHTS assay to identify small molecule antagonists of the estrogen receptor alpha (ER-alpha) signaling pathway (AID 743069)). Settings: HEK293 ER-alpha-UAS-bla, beta-lactamase ratio, antagonist mode; series mostly up to 69.4 µM; activity, negative = inhibition: at the top concentration.
Source text: National Center for Advancing Translational Sciences [NCATS]
NIH Chemical Genomics Center [NCGC]
U.S. Environmental Protection Agency [EPA]
National Institutes of Environmental Health Sciences [NIEHS]
National Toxicology Program [NTP]
U.S. Food and Drug Administration [FDA]
Estrogen receptor (ER), a nuclear hormone receptor, plays an important role in development, metabolic homeostasis and reproduction. Two subtypes of ER, ER-alpha and ER-beta have similar expression patterns with some uniqueness in both types. Endocrine disrupting chemicals (EDCs) and their interactions with steroid hormone receptors like ER causes disruption of normal endocrine function. To identify the compounds that inhibit ER signaling, an ER-alpha-UAS-bla GripTiteTM cell line (Invitrogen, Carlsbad, CA, USA) containing a beta-lactamase reporter gene under the control of an Upstream Activator Sequence (UAS) stably integrated into HEK293 cells was used to screen the Tox21 10K compound library.
Tox21 Assay Protocol Summary:
ER-alpha-bla cells were cultured in assay medium containing 2% charcoal stripped FBS overnight in the culture flasks before the assay was performed. The cells were dispensed at 5,000 cells/5 uL of assay medium per well into black wall/clear-bottom 1536-well plates using a Multidrop Combi (ThermoFisher Scientific, Waltham, MA) dispenser. After the assay plates were incubated at a 37C and 5% CO2 for 4 hr, 23 nL of compounds dissolved in DMSO, positive controls or DMSO only was transferred to the assay plate by a Pintool station (Kalypsys, San Diego, CA), followed by addition of 1 uL of 17beta-estradiol in assay medium using a Flying Reagent Dispenser (Aurora Discovery, San Diego, CA). The plates were incubated at 37C and 5% CO2 for 18 hr. Then 1 uL of LiveBLAzerTM B/G FRET substrate was added using a Flying Reagent Dispenser, the plates were incubated at room temperature for 2 hours, and fluorescence intensity was measured by an Envision plate reader (PerkinElmer, Shelton, CT).
On the % scale 0 is the no-effect control and ±100 the full control effect; potency means the concentration at half of the fitted maximal effect.

Chain of Estrogen receptor (Homo sapiens) (P03372 whole entry, looked up): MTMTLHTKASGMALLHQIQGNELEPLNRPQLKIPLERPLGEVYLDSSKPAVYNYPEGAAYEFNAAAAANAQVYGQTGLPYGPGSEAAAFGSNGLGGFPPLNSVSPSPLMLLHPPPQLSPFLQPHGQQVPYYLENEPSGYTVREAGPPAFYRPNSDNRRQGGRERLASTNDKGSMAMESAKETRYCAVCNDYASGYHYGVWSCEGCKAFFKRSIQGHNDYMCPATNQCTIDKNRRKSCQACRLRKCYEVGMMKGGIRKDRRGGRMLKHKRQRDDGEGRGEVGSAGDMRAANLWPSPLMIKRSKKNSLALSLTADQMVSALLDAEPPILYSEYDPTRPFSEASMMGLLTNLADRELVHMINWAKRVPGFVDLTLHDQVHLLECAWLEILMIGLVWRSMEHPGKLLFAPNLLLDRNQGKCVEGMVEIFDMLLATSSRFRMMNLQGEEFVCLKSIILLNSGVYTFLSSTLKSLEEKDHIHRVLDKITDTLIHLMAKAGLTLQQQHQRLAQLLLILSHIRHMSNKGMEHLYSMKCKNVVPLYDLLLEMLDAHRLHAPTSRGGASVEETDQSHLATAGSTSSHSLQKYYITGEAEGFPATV

| Structure (SMILES) | activity, negative = inhibition | Potency |
| --- | --- | --- |
| CC(=O)CC(C)=O | 10.6% [at 79.1 µM] (inactive) |  |
| C=CS(=O)(=O)O |  | inactive |
| CCCCCCCCCCCCCCCCCl | -8.71% [at 32.6 µM] (inactive) |  |
| NCCO |  | inactive |
| CCCCN(CCO)CCCC | 3.02% [at 79.1 µM] (inactive) |  |
| CC(C)(c1ccccc1)c1ccc(Nc2ccc(C(C)(C)c3ccccc3)cc2)cc1 |  | 61.7 µM [cytotoxic] (active) |
| CC(C)(C)c1ccc(O)c(C(C)(C)C)c1 |  | inactive |
| COC(=O)c1cccc(C(=O)OC)c1 |  | inactive |
| CCCNC(C)C(=O)Nc1ccccc1C (stereo not given) | 6.24% (inactive) |  |
| CCc1ccc(C(c2ccc(CC)cc2)C(Cl)Cl)cc1 |  | inactive |
| OCCN1CCNCC1 |  | inactive |
| CCC(C)(Oc1ccc(C2(c3ccc(OC(C)(CC)C(=O)O)cc3)CCCCC2)cc1)C(=O)O (stereo not given) | -1.98% (inactive) |  |
| C=C(C)C1CC=C(C)C(OC(C)=O)C1 (stereo not given) |  | inactive |
| CN(C)c1ccc2nc3ccc(=[N+](C)C)cc-3sc2c1 | -20% (inactive) |  |
| CCCCC(CC)COC(=O)CC(C(=O)OCC(CC)CCCC)S(=O)(=O)O (stereo not given) |  | 21.3 µM [inhibitor] (active) and 54.9 µM [inhibitor] (active) |
| Cc1ccc(-c2cc(C(F)(F)F)nn2-c2ccc(S(N)(=O)=O)cc2)cc1 |  | inactive and 54.9 µM [inconclusive] (active) |
| CCN(CC)C(=O)Nc1ccc(OCC(O)CNC(C)(C)C)c(C(C)=O)c1 (stereo not given) | 15.7% (inactive) |  |
| COc1nc(C)nc(Cl)c1NC1=NCCN1 | -6.87% [at 32.6 µM] (inactive) |  |
| Cc1cccc([N+](=O)[O-])c1C(=O)O | 3.41% (inactive) |  |
| CCCCC/C=C/CC1CC(=O)OC1=O (stereo not given) | 47% (inactive) |  |

| Structure (SMILES) | activity, negative = inhibition | Potency |
| --- | --- | --- |
| CC(=O)C1=C(C)[C@@H]2C[C@@]3(C1)[C@H](C)CC[C@H]3C2(C)C |  | inactive |
| NC(N)=Nc1nc(CSCC/C(N)=N/S(N)(=O)=O)cs1 |  | inactive |
| O=C1NCC2(CCN(CCc3ccccc3)CC2)O1 | 10.9% (inactive) |  |
| OCC(CO)N[C@H]1C[C@](O)(CO)[C@@H](O)[C@H](O)[C@H]1O | -4.35% (inactive) |  |
| CC(=O)CC(=O)Nc1ccc2[nH]c(=O)[nH]c2c1 | 15.4% (inactive) |  |
| CCn1c2ccccc2c2cc(N)ccc21 | 22.8% (inactive) |  |
| Clc1ccc2c(c1)C(N1CCNCC1)=Nc1ccccc1O2 | 14.9% (inactive) |  |
| CCOc1ccccc1C(N)=O |  | inactive |
| CC[C@@H](N)CO | 12.2% [at 79.1 µM] (inactive) |  |
| c1cc(C(c2ccc(OCC3CO3)cc2)C(c2ccc(OCC3CO3)cc2)c2ccc(OCC3CO3)cc2)ccc1OCC1CO1 (stereo not given) |  | inactive |
| c1cnc2cc3c(cc2n1)C1CNCC3C1 | -15.7% [at 79.1 µM] (inactive) |  |
| NC(=Nc1ccccc1)Nc1ccccc1 |  | inactive |
| Cc1cccc(O)c1C | 22% (inactive) |  |
| O=C(O)c1cccc(C(=O)O)c1 |  | inactive |
| CO[Si](OC)(OC)c1ccccc1 | -21.2% (inactive) |  |
| Cc1scc2c1N(C(=O)CN1CCN(C)CC1)c1ccccc1NC2=O | 7.83% (inactive) |  |
| BrC1CCC(Br)C(Br)CCC(Br)C(Br)CCC1Br (stereo not given) |  | inactive |
| CCC(C)(C)C(=O)O[C@H]1C[C@@H](C)C=C2C=C[C@H](C)[C@H](CC[C@@H]3C[C@@H](O)CC(=O)O3)[C@H]21 | -15.5% (inactive) |  |
| O=C1Nc2ccccc2C1(c1ccc(O)cc1)c1ccc(O)cc1 |  | 49 µM [inconclusive] (active) |
| CC(C)(O)CCC(C)(C)O | -2.16% [at 79.1 µM] (inactive) |  |
